In PubChem BioAssay (Tox21):
“And” between values parts separate entries of the source, which are not always exact repeats. Identical values can stand only once. Inconclusive results are not listed. A structure can be active in one record and inactive in another. The source made the active and inactive calls. Unless noted, the call rests on the fitted dose curve; in most records, active means well fitted curve in the direction sought with a large enough effect in the repeat runs; inconclusive means weak or mixed curves; inactive means no such curve, though single readings can be large; an effect the other way counts as inactive or inconclusive.

Tests used:
[1] = qHTS assay to identify small molecule agonists of the androgen receptor (AR) signaling pathway in the presence of an antagonist - cell viability counter screen (AID 1259379); further: nearly all actives have a fitted effect of over 25% in size; further: potency means the concentration at half of the fitted maximal effect
Outline: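 Cells: MDA-kb2 (MMTV-luc, AR and GR elements), 3,000/well, 5 hr settle. Added: nilutamide 3.0uM final, then compounds (15 conc.). Incubation: 16 hr, 37C, no CO2. Read-out: CellTiter-Fluor, 1 hr, fluorescence.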

[2] = qHTS assay to identify small molecule agonists of the estrogen receptor beta (ER-beta) signaling pathway - cell viability counter screen (AID 1259380); further: nearly all actives have a fitted effect of over 30% in size; further: potency means the concentration at half of the fitted maximal effect
Outline: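 HEK293T ER-beta-UAS-bla; 2% CS-FBS; 6 hr pre-plate, 16 hr cpd at 37C/5% CO2; LiveBLAzer read first, then CellTiter-Glo 30 min RT, luminescence.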

[3] = qHTS assay to identify small molecule antagonists of the estrogen receptor beta (ER-beta) signaling pathway - cell viability counter screen (AID 1259382); further: nearly all actives have a fitted effect of over 55% in size; further: potency means the concentration at half of the fitted maximal effect
Outline: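 Cells: ER-beta-UAS-bla HEK293T, 2,000/well, 2% CS-FBS, 6 hr settle. Cpd + E2 (1nM final), 16 hr, 37C/5% CO2. Bla FRET substrate 2 hr RT, then CellTiter-Glo 30 min RT, luminescence.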

[4] = qHTS assay to identify small molecule agonists or antagonists of the thyroid stimulating hormone receptor (TSHR) signaling pathway - wild type cell line counter screen (AID 1259384; calls by dose curve)
Outline: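 Wild-type HEK293 cells were plated 18 h at 37 C/5% CO2, pin-dosed with compound plus Ro20-1724 medium, held 30 min at room temperature, then given cAMP-d2 and anti-cAMP-cryptate; fluorescence was read after 1 h. Fifteen concentrations, triplicate.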

[5] = target: Thyrotropin receptor (Homo sapiens) (UniProt P16473); assay: qHTS assay to identify small molecule antagonists of the thyroid stimulating hormone receptor (TSHR) signaling pathway (AID 1259385; calls by dose curve; further: nearly all actives have a fitted effect of over 20% in size)
Sequence of Thyrotropin receptor (Homo sapiens) (P16473 whole entry, looked up): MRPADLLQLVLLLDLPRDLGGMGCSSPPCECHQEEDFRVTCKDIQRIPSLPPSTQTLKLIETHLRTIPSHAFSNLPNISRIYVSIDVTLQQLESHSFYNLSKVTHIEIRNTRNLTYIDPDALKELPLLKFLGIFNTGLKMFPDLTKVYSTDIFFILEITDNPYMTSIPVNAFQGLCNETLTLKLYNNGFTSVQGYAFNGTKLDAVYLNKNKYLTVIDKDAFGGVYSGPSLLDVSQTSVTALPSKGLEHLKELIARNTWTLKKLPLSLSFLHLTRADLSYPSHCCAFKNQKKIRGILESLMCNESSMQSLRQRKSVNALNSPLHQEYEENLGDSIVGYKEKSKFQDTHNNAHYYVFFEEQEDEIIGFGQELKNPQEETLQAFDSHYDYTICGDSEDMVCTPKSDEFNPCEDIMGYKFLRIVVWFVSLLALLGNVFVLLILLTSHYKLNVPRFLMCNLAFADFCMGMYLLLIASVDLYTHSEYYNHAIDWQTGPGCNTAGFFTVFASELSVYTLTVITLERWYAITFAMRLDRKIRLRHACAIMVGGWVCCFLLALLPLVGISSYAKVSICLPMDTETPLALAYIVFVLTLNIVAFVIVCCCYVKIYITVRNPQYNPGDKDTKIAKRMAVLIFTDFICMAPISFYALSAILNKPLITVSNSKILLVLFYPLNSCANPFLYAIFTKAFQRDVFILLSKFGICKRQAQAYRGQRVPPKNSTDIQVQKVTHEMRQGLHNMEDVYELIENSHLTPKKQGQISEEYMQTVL
Outline: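 TSHR-HEK293 cells were plated and held 18 h at 37C/5% CO2, then given compound plus Ro20-1724 and stimulated with TSH at 1.5 ng/mL final. After 30 min at room temperature, cAMP was detected with cAMP-d2/anti-cAMP-cryptate (1 h) by fluorescence.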

[6] = qHTS assay to identify small molecule agonists of the estrogen receptor alpha (ER-alpha) signaling pathway in the presence of an antagonist - cell viability counter screen (AID 1259386);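 further: cells exposed to compounds for 22 h at 37 °C before the viability read; nearly all actives have a fitted effect of over 30% in size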; further: potency means the concentration at half of the fitted maximal effect
Outline: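 VM7Luc4E2, stripped-serum pre-culture 5 d; 24hr plating; +ICI-182,780 10.0nM final; cpds 15 conc, 22hr, 37C/5% CO2; CellTiter-Fluor added at 21hr, fluorescence 1hr later.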

[7] = target: Estrogen receptor (Homo sapiens) (UniProt P03372); assay: qHTS assay to identify small molecule agonists of the estrogen receptor alpha (ER-alpha) signaling pathway in the presence of an antagonist (AID 1259383; calls by dose curve; further: nearly all actives have a fitted effect of over 15% in size; further: potency means the concentration at half of the fitted maximal effect)
Sequence of Estrogen receptor (Homo sapiens) (P03372 whole entry, looked up): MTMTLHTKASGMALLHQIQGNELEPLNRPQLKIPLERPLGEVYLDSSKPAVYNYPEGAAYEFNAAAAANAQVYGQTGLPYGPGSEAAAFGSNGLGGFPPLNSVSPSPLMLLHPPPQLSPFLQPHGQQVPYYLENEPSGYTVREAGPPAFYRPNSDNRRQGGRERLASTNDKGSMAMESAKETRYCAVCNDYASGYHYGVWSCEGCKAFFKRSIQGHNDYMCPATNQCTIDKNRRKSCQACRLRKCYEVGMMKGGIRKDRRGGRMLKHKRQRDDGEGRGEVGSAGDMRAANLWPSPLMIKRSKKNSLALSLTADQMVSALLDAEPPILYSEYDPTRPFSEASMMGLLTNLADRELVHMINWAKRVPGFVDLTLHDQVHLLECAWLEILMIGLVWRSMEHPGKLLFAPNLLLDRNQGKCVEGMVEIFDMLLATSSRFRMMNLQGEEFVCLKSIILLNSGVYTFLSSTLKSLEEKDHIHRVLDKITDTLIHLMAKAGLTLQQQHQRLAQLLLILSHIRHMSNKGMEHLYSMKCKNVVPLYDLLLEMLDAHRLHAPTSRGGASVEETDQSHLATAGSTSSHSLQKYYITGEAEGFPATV
Outline: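 VM7Luc4E2, endog. ER-alpha + 4×ERE-luc; charcoal-stripped FBS, phenol red-free, 5 d; 24hr plating; +10.0nM ICI-182,780 (final); cpds 15 conc, 22hr, 37C/5% CO2; ONE-Glo luminescence.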

Measured: Potency

O=C(NCC1CCCCN1)c1cc(OCC(F)(F)F)ccc1OCC(F)(F)F (stereo not given)
not listed: [7]
inactive: all other assays above

Oc1ccc(Cc2ccccc2O)cc1
not listed: [2]
inactive: all other assays above

Cc1ccc(Cl)cc1
inactive: all assays above

Cc1ncc(CO)c(CO)c1O
not listed: [7]
inactive: all other assays above

CC(=O)OC(C)(C)C1CC=C(C)CC1 (stereo not given)
inactive: all assays above

O=c1n(CCCN2CCN(c3cccc(Cl)c3)CC2)nc2ccccn12
active: [2] 24.3 µM
not listed: [7]
inactive: all other assays above

COC(=O)CCCCC(=O)OC
not listed: [4] | [5]
inactive: all other assays above

CCOC(=O)CC(=O)OCC
not listed: [7]
inactive: all other assays above

CC(C)(C)NC[C@H](O)COc1nsnc1N1CCOCC1
inactive: [1] | [2] | [3] | [6]

CC(=O)OC/C=C(\C)CCC=C(C)C
inactive: all assays above

Cc1cc(C)c(O)c(C)c1
inactive: all assays above

OB(O)O
inactive: all assays above

CC(=O)c1nccs1
inactive: all assays above

COc1ccc(N)c(OC)c1
inactive and 54.5 µM (active): [2]
inactive: all other assays above

Cc1ccccc1C=O
inactive: all assays above

NC(=O)c1ncn([C@@H]2O[C@H](CO)[C@@H](O)[C@H]2O)n1
inactive: [1] | [2] | [3] | [6]

Brc1ccc(Oc2ccc(Br)cc2)cc1
not listed: [5] | [7]
inactive: all other assays above

CCCOC(=O)NCCCN(C)C
not listed: [7]
inactive: all other assays above

C=C1C[C@]23C[C@@]1(O)CC[C@H]2[C@@]12C=C[C@H](O)[C@@](C)(C(=O)O1)[C@H]2[C@@H]3C(=O)O
not listed: [7]
inactive: all other assays above

Cc1ccc(C)c(S(=O)(=O)O)c1
not listed: [7]
inactive: all other assays above

CC1(C)C(=O)N(Cl)C(=O)N1Cl
inactive: all assays above

CC1=CC(=O)CC(C)(C)C1
14.1 µM (active) and inactive: [3]
active: [2] 6.29 µM
not listed: [7]
inactive: all other assays above

COc1ccccc1[N+](=O)[O-]
inactive: [1] | [2] | [3] | [6]

Clc1cccc(Cl)c1NC1=NCCN1
not listed: [7]
inactive: all other assays above

O=C1OC(=O)c2c(Cl)c(Cl)c(Cl)c(Cl)c21
not listed: [7]
inactive: all other assays above

O=c1c(O)c(-c2ccc(O)c(O)c2)oc2cc(O)cc(O)c12
48.6 µM (active) and inactive: [1]
24.4 µM (active) and inactive: [7]
inactive: all other assays above

CCn1cc(C(=O)O)c(=O)c2cc3c(cc21)OCO3
not listed: [7]
inactive: all other assays above

O=C(c1ccccc1)c1ccc(O)c(O)c1O
inactive: [2] | [3] | [7] | [4]
active: [6] 61.6 µM

Nc1cccc(N)n1
inactive: all assays above

N[C@@H](Cc1cc(I)c(Oc2ccc(O)c(I)c2)c(I)c1)C(=O)O
not listed: [4]
inactive: all other assays above

CC[N+](CC)(CC(=O)Nc1c(C)cccc1C)Cc1ccccc1
not listed: [7]
inactive: all other assays above

OC1CCCCC1
inactive: all assays above

COc1ccc2cc3[n+](cc2c1OC)CCc1cc2c(cc1-3)OCO2
inactive: [3] | [7]
active: [1] 4.89 µM and 8.41 µM | [2] 48.9 µM | [6] 27.5 µM and 26.6 µM

CC(O)CNCC(C)O (stereo not given)
inactive: all assays above

CC1(C)[C@@H](O[C@H]2O[C@H](C(=O)O)[C@@H](O)[C@H](O)[C@H]2O[C@@H]2O[C@H](C(=O)O)[C@@H](O)[C@H](O)[C@H]2O)CC[C@]2(C)[C@H]3C(=O)C=C4[C@@H]5C[C@@](C)(C(=O)O)CC[C@]5(C)CC[C@@]4(C)[C@]3(C)CC[C@@H]12
not listed: [7]
inactive: all other assays above

NC(N)=S
inactive: all assays above
